Test results reported in PubChem BioAssay (NCI).
The panel holds about 79,000 compounds, 15% with a hit somewhere; the sample as a whole holds those more often. Calls of active or inactive are those of the source. Cut-off read from the data, not from the text of the source: active = growth inhibition above about 70%; inactive = the rest.

Key:
[1] = NCI Yeast Anticancer Drug Screen. Data for the wt2 strain (AID 169);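 note: 0% = growth of vehicle-treated yeast cultures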; conditions: S. cerevisiae wt2 strain growth inhibition, active compounds read high
Procedure, shortened: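 The panel's yeast strains carry defined changes in DNA repair or cell cycle genes. Each strain is grown with compound, and growth loss is scored relative to vehicle.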

[2] = NCI Yeast Anticancer Drug Screen. Data for the sgs1 strain (AID 173);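 note: 0% = growth of vehicle-only control cultures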; conditions: S. cerevisiae sgs1 mutant, active compounds read high
Procedure, shortened: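 Vehicle-treated cultures served as reference for growth inhibition of a yeast strain altered in DNA damage repair or cell cycle control after compound exposure.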

[3] = NCI Yeast Anticancer Drug Screen. Data for the mlh1 rad18 strain (AID 175); conditions: S. cerevisiae mlh1 rad18 strain growth inhibition, active compounds read high
Procedure, shortened: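 Inhibition values reflect reduced growth of mutant yeast versus vehicle-treated controls following compound exposure; the mutations affect DNA damage repair.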

[4] = NCI Yeast Anticancer Drug Screen. Data for the rad18 strain (AID 177); conditions: S. cerevisiae rad18 mutant growth inhibition, active compounds read high
Procedure, shortened: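 Steps: expose repair-mutant yeast to compound; measure growth; express as inhibition relative to vehicle control.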

[5] = NCI Yeast Anticancer Drug Screen. Data for the rad52 strain (AID 147);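 note: 0% = growth of vehicle-treated control cultures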; conditions: S. cerevisiae rad52 mutant growth inhibition, active compounds read high
Procedure, shortened: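 Inhibition of yeast growth, referenced to vehicle controls, was the measured output for a strain with defective DNA damage repair.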

[6] = NCI Yeast Anticancer Drug Screen. Data for the wt1 strain (AID 149);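 note: 0% = growth of vehicle-treated wt1 cultures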; conditions: S. cerevisiae wt1 strain (SPY 50644) growth inhibition, active compounds read high
Procedure, shortened: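 Growth inhibition read against vehicle controls after compound exposure of the wt1 yeast strain.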

[7] = NCI Yeast Anticancer Drug Screen. Data for the rad50EPP+ strain (AID 151);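 note: 0% = growth of vehicle-treated control cultures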; conditions: S. cerevisiae rad50 mutant strain, active compounds read high
Procedure, shortened: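 Genetically defined yeast (rad50EPP+, DNA damage repair alteration) is grown with compound, and inhibition of growth is expressed relative to vehicle-treated controls.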

[8] = NCI Yeast Anticancer Drug Screen. Data for the mgt1 strain (AID 153); conditions: S. cerevisiae mgt1 mutant growth inhibition, active compounds read high
Procedure, shortened: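 In the mgt1 strain, test compounds were added and growth inhibition was determined relative to vehicle-treated controls.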

[9] = NCI Yeast Anticancer Drug Screen. Data for the rad50 strain (AID 155);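 note: 0% = growth of vehicle-only cultures of the same strain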; conditions: S. cerevisiae rad50 strain growth inhibition, active compounds read high
Procedure, shortened: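 Readout: growth inhibition relative to vehicle-treated cultures. Compound exposure was carried out in a genetically defined yeast strain deficient in DNA damage repair.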

[10] = NCI Yeast Anticancer Drug Screen. Data for the mec2-1 strain (AID 157); conditions: S. cerevisiae mec2-1 strain, active compounds read high
Procedure, shortened: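 Each compound was tested on mec2-1 yeast, a strain altered in DNA damage repair or cell cycle control. Growth inhibition is reported relative to vehicle.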

[11] = NCI Yeast Anticancer Drug Screen. Data for the rad14 strain (AID 159);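 note: 0% = growth of vehicle-treated control cultures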; conditions: S. cerevisiae rad14 strain growth inhibition, active compounds read high
Procedure, shortened: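 Growth inhibition vs vehicle controls; genetically altered yeast strain (DNA damage repair defect) treated with test compounds.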

[12] = NCI Yeast Anticancer Drug Screen. Data for the sgs1 mgt1 strain (AID 161);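 note: 0% = growth of cultures given vehicle only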; conditions: S. cerevisiae sgs1 mgt1 strain, active compounds read high
Procedure, shortened: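 Genetically altered yeast, compound exposure, growth inhibition relative to vehicle.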

[13] = NCI Yeast Anticancer Drug Screen. Data for the CLN2oe strain (AID 163);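 note: 0% = growth of vehicle-only control cultures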; conditions: S. cerevisiae CLN2oe strain, active compounds read high
Procedure, shortened: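 First, the altered yeast strain was treated with each compound; second, its growth was measured; finally, inhibition was derived by comparison with vehicle controls.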

[14] = NCI Yeast Anticancer Drug Screen. Data for the cln2 rad14 strain (AID 165);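 note: 0% = growth equal to vehicle treated cultures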; conditions: S. cerevisiae cln2 rad14 strain, active compounds read high
Procedure, shortened: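 Test compounds were added to cln2 rad14 yeast cultures; inhibition of growth was then determined by comparison with vehicle treatment.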

[15] = NCI Yeast Anticancer Drug Screen. Data for the bub3 strain (AID 167); conditions: S. cerevisiae bub3 mutant strain, active compounds read high
Procedure, shortened: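 Readout: yeast growth inhibition, expressed relative to vehicle-only wells. The test organism is a mutant strain from a panel with lesions in DNA repair or checkpoint genes.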

[16] = NCI Yeast Anticancer Drug Screen. Data for the mlh1 strain (AID 171);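 note: 0% = growth of vehicle-treated control cultures of the same strain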; conditions: S. cerevisiae mlh1 strain growth inhibition, active compounds read high
Procedure, shortened: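 Inhibition values reflect reduced yeast growth in the presence of compound, referenced to vehicle controls, using a strain chosen for its alteration in DNA repair or cell cycle control.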

[17] = at 5.0 µM (retest, dose inferred, filed as 0.5)
[18] = at 50.0 µM (retest, dose inferred, filed as 5.0)

Measured: growth inhibition

c1ccc2c(c1)Oc1cccc3cccc-2c13
inactive: [1]; at 1.2 µM 2% | [1]; at 3.7 µM 0% | [1]; at 11.0 µM 1% | [1]; at 33.0 µM 15% | [1]; at 100.0 µM 36% | [2]; at 1.2 µM 11% | [2]; at 3.7 µM 13% | [2]; at 11.0 µM 13% | [2]; at 33.0 µM 39% | [2]; at 100.0 µM 60% | [3]; at 50.0 µM 42.7% | [4]; at 1.2 µM 22% | [4]; at 3.7 µM 26% | [4]; at 11.0 µM 25% | [4]; at 33.0 µM 56%
active: [3]; [17] 100% | [3]; [18] 99% | [4]; at 100.0 µM 71%

O=C([O][Sn]([O]C(=O)c1ccccc1)([c]1ccccc1)[c]1ccccc1)c1ccccc1
inactive: [5]; at 1.2 µM 23% | [5]; at 3.7 µM 21% | [5]; at 11.0 µM 22% | [5]; at 33.0 µM 46% | [6]; at 1.2 µM 0% | [6]; at 3.7 µM 4% | [6]; at 11.0 µM -4% | [6]; at 33.0 µM 9% | [7]; at 1.2 µM 30% | [7]; at 3.7 µM 18% | [7]; at 11.0 µM 24% | [7]; at 33.0 µM 21% | [7]; at 100.0 µM 18% | [8]; at 1.2 µM 1% | [8]; at 3.7 µM 14% | [8]; at 11.0 µM 20% | [8]; at 33.0 µM 43% | [9]; at 1.2 µM 20% | [9]; at 3.7 µM 30% | [9]; [17] 4% | [9]; at 11.0 µM 27% | [9]; at 33.0 µM 40% | [9]; [18] 26% | [9]; at 50.0 µM 68.5% | [10]; at 1.2 µM 21% | [10]; at 3.7 µM 16% | [10]; [17] 12% | [10]; at 11.0 µM 16% | [10]; at 33.0 µM 37% | [10]; [18] 52% | [11]; at 1.2 µM 32% | [11]; at 3.7 µM 23% | [11]; at 11.0 µM 30% | [11]; at 33.0 µM 35% | [12]; [17] -11% | [12]; at 50.0 µM 56.4% | [13]; at 1.2 µM 15% | [13]; at 3.7 µM 16% | [13]; at 11.0 µM 10% | [13]; at 33.0 µM 23% | [13]; at 100.0 µM 57% | [14]; [17] -1% | [14]; at 50.0 µM 60% | [15]; at 1.2 µM 8% | [15]; at 3.7 µM 2% | [15]; [17] -14% | [15]; at 11.0 µM 10% | [15]; at 33.0 µM 30% | [15]; at 50.0 µM 58.5% | [1]; at 1.2 µM 8% | [1]; at 3.7 µM 1% | [1]; at 11.0 µM 20% | [2]; at 1.2 µM 28% | [2]; at 3.7 µM 26% | [2]; at 11.0 µM 30% | [2]; at 33.0 µM 45% | [3]; [17] 11% | [3]; at 50.0 µM 50.1% | [4]; at 1.2 µM 0% | [4]; at 3.7 µM -4% | [4]; at 11.0 µM -2% | [4]; at 33.0 µM 43%
active: [5]; at 100.0 µM 81% | [6]; at 100.0 µM 78% | [8]; at 100.0 µM 86% | [9]; at 100.0 µM 88% | [10]; at 50.0 µM 76.8% | [10]; at 100.0 µM 87% | [11]; at 100.0 µM 82% | [12]; [18] 73% | [14]; [18] 77% | [15]; [18] 87% | [15]; at 100.0 µM 83% | [1]; at 33.0 µM 81% | [1]; at 100.0 µM 97% | [2]; at 100.0 µM 84% | [3]; [18] 76% | [4]; at 100.0 µM 88%

COc1ccc2nc3cccc([N+](=O)[O-])c3c(NCCN(CCO)CCO)c2c1
inactive: [6]; at 1.2 µM -2% | [6]; at 3.7 µM 6% | [6]; at 11.0 µM 31% | [7]; at 1.2 µM 3% | [7]; at 3.7 µM 13% | [7]; at 11.0 µM 44% | [8]; at 1.2 µM -3% | [8]; at 3.7 µM 2% | [8]; at 11.0 µM 29% | [9]; at 1.2 µM 43% | [9]; [17] 42% | [10]; at 1.2 µM 14% | [10]; [17] 13% | [12]; at 50.0 µM 69.5% | [13]; at 1.2 µM -5% | [13]; at 3.7 µM -5% | [13]; at 11.0 µM 11% | [13]; at 33.0 µM 61% | [15]; at 1.2 µM -13% | [15]; at 3.7 µM -18% | [15]; [17] -41% | [15]; at 11.0 µM -2% | [15]; at 33.0 µM 52% | [15]; at 50.0 µM 43.6% | [1]; at 1.2 µM -2% | [1]; at 3.7 µM -1% | [1]; at 11.0 µM 11% | [1]; at 33.0 µM 53% | [16]; at 1.2 µM 5% | [16]; at 3.7 µM 25% | [16]; at 11.0 µM 61% | [3]; [17] 68%
active: [5]; at 1.2 µM 75% | [5]; at 3.7 µM 92% | [5]; at 11.0 µM 94% | [5]; at 33.0 µM 96% | [5]; at 100.0 µM 96% | [6]; at 33.0 µM 73% | [6]; at 100.0 µM 77% | [7]; at 33.0 µM 78% | [7]; at 100.0 µM 94% | [8]; at 33.0 µM 71% | [8]; at 100.0 µM 75% | [9]; at 3.7 µM 81% | [9]; at 11.0 µM 91% | [9]; at 33.0 µM 94% | [9]; [18] 96% | [9]; at 50.0 µM 81.2% | [9]; at 100.0 µM 94% | [10]; at 3.7 µM 82% | [10]; at 11.0 µM 95% | [10]; at 33.0 µM 97% | [10]; [18] 97% | [10]; at 50.0 µM 86.2% | [10]; at 100.0 µM 97% | [11]; at 1.2 µM 84% | [11]; at 3.7 µM 96% | [11]; at 11.0 µM 98% | [11]; at 33.0 µM 98% | [11]; at 100.0 µM 98% | [12]; [17] 78% | [12]; [18] 94% | [13]; at 100.0 µM 91% | [14]; [17] 81% | [14]; [18] 96% | [14]; at 50.0 µM 83.2% | [15]; [18] 86% | [15]; at 100.0 µM 96% | [1]; at 100.0 µM 93% | [16]; at 33.0 µM 84% | [16]; at 100.0 µM 86% | [3]; [18] 97% | [3]; at 50.0 µM 74.5% | [4]; at 1.2 µM 94% | [4]; at 3.7 µM 96% | [4]; at 11.0 µM 96% | [4]; at 33.0 µM 95% | [4]; at 100.0 µM 95%
